# Assay results as given in the supplement of paper PMC11732987, “Enantioselective OTUD7B fragment discovery through chemoproteomics screening and high-throughput optimisation” (Communications Chemistry, 2025).
# A number with no mark means an inactive call.
# What was measured:
# Test in all cases: log2 ratio of Biotin-Ahx-Ub-VS probe labelling (compound/DMSO); higher = less target engagement, active = hit call of the paper (q ≤ 0.05, log2 ratio ≤ -1)
# Settings in all cases: treatment time: 3 h
# [1] = compound: CN(Cc1cccc(Br)c1)C(=O)CCl
# Method in brief: (§1)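 HEK293T lysate (495 µg per sample, in Tris/CHAPS/IGEPAL buffer with protease inhibitors) was treated in triplicate with compound at 50 or 200 µM or with DMSO for 3 h. It was then treated with Biotin-Ahx-Ub-VS (0.5 µM final) for 1 h. Labelled DUBs were NeutrAvidin-enriched, digested with LysC and trypsin, and run by diaPASEF LC-MS/MS. Median-normalised label-free quantities gave average log2 ratios compound/DMSO by unpaired t-test, using proteins with ≥2 unique peptides.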
# [2] = compound: CN(Cc1ccccc1)C(=O)CCl
# Method in brief: as §1
# [3] = compound: COc1ccc(CN(C)C(=O)CCl)cc1
# Method in brief: as §1
# [4] = compound: COc1cccc(CN(CCCc2ccccc2)C(=O)CCl)c1
# Method in brief: as §1
# [5] = compound: ClCC(=O)N1CCc2cc(Cl)c(Cl)cc2C1
# Method in brief: as §1
# [6] = compound: ClCC(=O)N1CCc2nc(ncc2C1)-c1ccccc1
# Method in brief: as §1
# [7] = compound: ClCC(=O)N1CCc2nocc2C1
# Method in brief: as §1
# [8] = compound: ClCC(=O)N1CCc2scc(Br)c2C1
# Method in brief: as §1
# [9] = compound: ClCC(=O)NC(C1CCCC1)c1cccs1
# Method in brief: as §1
# [10] = compound: ClCC(=O)NC1CCCc2ccccc12
# Method in brief: as §1
# [11] = compound: ClCC(=O)NC1CCOc2ccc(Cl)cc12
# Method in brief: as §1
# [12] = compound: ClCC(=O)NC1CCSc2ccccc12
# Method in brief: as §1
# [13] = compound: ClCC(=O)N[C@H]1CCCc2ccccc12
# Method in brief: as §1
# [14] = compound: Fc1ccc(N2CCN(c3nc4c(CN(C(CCl)=O)CC4)cn3)CC2)cc1.Cl.Cl
# Method in brief: as §1
# [15] = compound: CN(Cc1cccc(OCc2ccccc2C)c1)C(=O)CCl
# Method in brief: as §1
# UniProt Q9NUU6, sequence (Q9NUU6 whole entry): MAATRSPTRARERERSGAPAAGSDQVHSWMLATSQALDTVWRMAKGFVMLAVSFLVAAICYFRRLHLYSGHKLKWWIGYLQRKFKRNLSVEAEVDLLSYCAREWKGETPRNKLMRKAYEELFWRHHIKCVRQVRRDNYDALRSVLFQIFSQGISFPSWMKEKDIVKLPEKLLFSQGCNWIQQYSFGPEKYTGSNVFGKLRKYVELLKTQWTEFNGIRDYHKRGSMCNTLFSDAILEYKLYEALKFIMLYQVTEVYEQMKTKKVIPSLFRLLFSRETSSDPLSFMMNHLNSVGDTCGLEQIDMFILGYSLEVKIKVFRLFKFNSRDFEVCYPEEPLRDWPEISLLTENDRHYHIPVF
# UniProt Q96RU2, sequence (Q96RU2 whole entry): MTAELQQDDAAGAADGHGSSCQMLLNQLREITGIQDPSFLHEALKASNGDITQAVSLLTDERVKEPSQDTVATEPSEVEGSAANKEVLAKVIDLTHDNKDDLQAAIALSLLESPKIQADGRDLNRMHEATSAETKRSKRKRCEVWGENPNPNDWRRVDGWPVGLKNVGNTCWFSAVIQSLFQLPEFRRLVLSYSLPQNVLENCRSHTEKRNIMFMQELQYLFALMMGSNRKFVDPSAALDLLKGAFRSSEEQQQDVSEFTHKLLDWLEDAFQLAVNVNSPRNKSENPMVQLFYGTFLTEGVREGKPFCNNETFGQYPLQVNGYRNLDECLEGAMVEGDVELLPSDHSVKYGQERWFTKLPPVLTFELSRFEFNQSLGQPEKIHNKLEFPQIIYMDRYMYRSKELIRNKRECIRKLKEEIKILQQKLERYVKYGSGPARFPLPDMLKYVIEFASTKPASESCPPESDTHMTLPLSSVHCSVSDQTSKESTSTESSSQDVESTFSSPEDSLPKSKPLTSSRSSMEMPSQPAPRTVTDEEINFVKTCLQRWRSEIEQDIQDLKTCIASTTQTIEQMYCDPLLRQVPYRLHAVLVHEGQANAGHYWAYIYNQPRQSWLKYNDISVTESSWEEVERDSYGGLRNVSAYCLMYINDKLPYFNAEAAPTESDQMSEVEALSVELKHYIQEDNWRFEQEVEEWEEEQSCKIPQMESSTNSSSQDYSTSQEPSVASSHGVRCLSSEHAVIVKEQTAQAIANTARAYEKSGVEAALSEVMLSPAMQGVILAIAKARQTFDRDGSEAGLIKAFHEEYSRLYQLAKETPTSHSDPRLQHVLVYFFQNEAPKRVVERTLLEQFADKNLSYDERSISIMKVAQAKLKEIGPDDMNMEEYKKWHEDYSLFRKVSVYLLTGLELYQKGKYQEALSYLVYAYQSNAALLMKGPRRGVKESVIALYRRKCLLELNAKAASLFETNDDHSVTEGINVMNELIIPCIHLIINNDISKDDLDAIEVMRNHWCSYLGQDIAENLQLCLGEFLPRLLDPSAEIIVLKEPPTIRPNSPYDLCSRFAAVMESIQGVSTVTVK
# UniProt Q70EL2, sequence (Q70EL2 whole entry): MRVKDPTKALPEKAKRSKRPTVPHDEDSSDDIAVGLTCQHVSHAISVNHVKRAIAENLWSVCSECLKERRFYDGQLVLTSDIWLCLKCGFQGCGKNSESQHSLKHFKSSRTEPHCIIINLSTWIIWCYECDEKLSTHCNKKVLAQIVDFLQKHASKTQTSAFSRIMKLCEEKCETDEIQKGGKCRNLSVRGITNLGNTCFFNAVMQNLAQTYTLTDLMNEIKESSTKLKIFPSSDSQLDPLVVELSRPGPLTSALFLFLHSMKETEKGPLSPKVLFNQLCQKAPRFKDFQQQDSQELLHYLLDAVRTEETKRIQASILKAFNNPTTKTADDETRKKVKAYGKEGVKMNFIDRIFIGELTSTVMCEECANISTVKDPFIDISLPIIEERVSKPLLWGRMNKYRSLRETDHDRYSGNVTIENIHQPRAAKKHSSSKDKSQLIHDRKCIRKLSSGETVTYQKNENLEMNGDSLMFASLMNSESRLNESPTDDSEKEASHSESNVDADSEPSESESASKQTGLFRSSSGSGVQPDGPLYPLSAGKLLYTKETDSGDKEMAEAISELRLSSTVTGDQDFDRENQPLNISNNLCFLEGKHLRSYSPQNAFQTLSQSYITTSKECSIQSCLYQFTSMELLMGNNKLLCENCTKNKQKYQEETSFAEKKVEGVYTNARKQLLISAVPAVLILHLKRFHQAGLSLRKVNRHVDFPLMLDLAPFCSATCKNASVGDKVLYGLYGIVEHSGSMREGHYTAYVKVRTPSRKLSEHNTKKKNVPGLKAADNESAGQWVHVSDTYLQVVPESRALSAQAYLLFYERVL
Target,log2 ratio of Biotin-Ahx-Ub-VS probe labelling ([1]; compound concentration: 50uM),log2 ratio of Biotin-Ahx-Ub-VS probe labelling ([1]; compound concentration: 200uM),log2 ratio of Biotin-Ahx-Ub-VS probe labelling ([2]; compound concentration: 50uM),log2 ratio of Biotin-Ahx-Ub-VS probe labelling ([2]; compound concentration: 200uM),log2 ratio of Biotin-Ahx-Ub-VS probe labelling ([3]; compound concentration: 50uM),log2 ratio of Biotin-Ahx-Ub-VS probe labelling ([3]; compound concentration: 200uM),log2 ratio of Biotin-Ahx-Ub-VS probe labelling ([4]; compound concentration: 50uM),log2 ratio of Biotin-Ahx-Ub-VS probe labelling ([4]; compound concentration: 200uM),log2 ratio of Biotin-Ahx-Ub-VS probe labelling ([5]; compound concentration: 50uM),log2 ratio of Biotin-Ahx-Ub-VS probe labelling ([5]; compound concentration: 200uM),log2 ratio of Biotin-Ahx-Ub-VS probe labelling ([6]; compound concentration: 50uM),log2 ratio of Biotin-Ahx-Ub-VS probe labelling ([6]; compound concentration: 200uM),log2 ratio of Biotin-Ahx-Ub-VS probe labelling ([7]; compound concentration: 50uM),log2 ratio of Biotin-Ahx-Ub-VS probe labelling ([7]; compound concentration: 200uM),log2 ratio of Biotin-Ahx-Ub-VS probe labelling ([8]; compound concentration: 50uM),log2 ratio of Biotin-Ahx-Ub-VS probe labelling ([8]; compound concentration: 200uM),log2 ratio of Biotin-Ahx-Ub-VS probe labelling ([9]; compound concentration: 50uM),log2 ratio of Biotin-Ahx-Ub-VS probe labelling ([9]; compound concentration: 200uM),log2 ratio of Biotin-Ahx-Ub-VS probe labelling ([10]; compound concentration: 50uM),log2 ratio of Biotin-Ahx-Ub-VS probe labelling ([10]; compound concentration: 200uM),log2 ratio of Biotin-Ahx-Ub-VS probe labelling ([11]; compound concentration: 50uM),log2 ratio of Biotin-Ahx-Ub-VS probe labelling ([11]; compound concentration: 200uM),log2 ratio of Biotin-Ahx-Ub-VS probe labelling ([12]; compound concentration: 50uM),log2 ratio of Biotin-Ahx-Ub-VS probe labelling ([12]; compound concentration: 200uM),log2 ratio of Biotin-Ahx-Ub-VS probe labelling ([13]; compound concentration: 50uM),log2 ratio of Biotin-Ahx-Ub-VS probe labelling ([13]; compound concentration: 200uM),log2 ratio of Biotin-Ahx-Ub-VS probe labelling ([14]; compound concentration: 50uM),log2 ratio of Biotin-Ahx-Ub-VS probe labelling ([14]; compound concentration: 200uM),log2 ratio of Biotin-Ahx-Ub-VS probe labelling ([15]; compound concentration: 50uM),log2 ratio of Biotin-Ahx-Ub-VS probe labelling ([15]; compound concentration: 200uM)
USP28 (UniProt Q96RU2),-0.197,-0.68,-0.195,-0.692,-0.172,-0.467,-0.253,-0.826,-0.496,-1.71 (active),-0.15,-0.716,-0.192,-0.624,-0.468,-1.28 (active),-0.0425,-0.313,-0.263,-0.626,-0.164,-0.586,-0.108,-0.622,-0.259,-0.947,-0.134,-1.12 (active),,
FAM105A (UniProt Q9NUU6),-0.187,-0.00846,-0.198,0.0229,-0.0227,-0.0524,-0.219,-0.197,0.119,-0.429,-0.124,-0.242,-0.252,-0.149,0.049,-0.0833,0.0872,0.0369,-0.0884,-0.0754,-0.148,-0.0677,0.0795,-0.0897,0.0155,-0.0104,0.239,-0.443,,
UniProt Q70EL2,-0.228,-0.814,-0.191,-0.88,-0.338,-0.647,-0.512,-0.481,-0.569,-1.27 (active),-0.558,-1.03 (active),-0.0582,-0.311,-0.413,-0.868,0.37,-0.115,0.0142,-0.673,-0.00989,-0.0714,0.0879,0.0524,0.0625,-0.323,-0.414,-0.995,-0.959,-0.772
